# According to ChEMBL document CHEMBL4649984, “CBP30, a selective CBP/p300 bromodomain inhibitor, suppresses human Th17 responses” (Proc Natl Acad Sci U S A, 2015):
# Where “and” joins values, the source holds several entries; their conditions need not be identical. Equal entries are not always repeated.
# Assays:
# [1] = target: Bromodomain-containing protein 4 (Homo sapiens) (UniProt O60885); settings: Compound concentration 10.0 uM, Protein concentration 2.0 uM
# [2] = target: T1, Transcription intermediary factor 1-alpha (Homo sapiens) (UniProt O15164); settings: Compound concentration 10.0 uM, Protein concentration 2.0 uM
# T1 sequence (whole entry): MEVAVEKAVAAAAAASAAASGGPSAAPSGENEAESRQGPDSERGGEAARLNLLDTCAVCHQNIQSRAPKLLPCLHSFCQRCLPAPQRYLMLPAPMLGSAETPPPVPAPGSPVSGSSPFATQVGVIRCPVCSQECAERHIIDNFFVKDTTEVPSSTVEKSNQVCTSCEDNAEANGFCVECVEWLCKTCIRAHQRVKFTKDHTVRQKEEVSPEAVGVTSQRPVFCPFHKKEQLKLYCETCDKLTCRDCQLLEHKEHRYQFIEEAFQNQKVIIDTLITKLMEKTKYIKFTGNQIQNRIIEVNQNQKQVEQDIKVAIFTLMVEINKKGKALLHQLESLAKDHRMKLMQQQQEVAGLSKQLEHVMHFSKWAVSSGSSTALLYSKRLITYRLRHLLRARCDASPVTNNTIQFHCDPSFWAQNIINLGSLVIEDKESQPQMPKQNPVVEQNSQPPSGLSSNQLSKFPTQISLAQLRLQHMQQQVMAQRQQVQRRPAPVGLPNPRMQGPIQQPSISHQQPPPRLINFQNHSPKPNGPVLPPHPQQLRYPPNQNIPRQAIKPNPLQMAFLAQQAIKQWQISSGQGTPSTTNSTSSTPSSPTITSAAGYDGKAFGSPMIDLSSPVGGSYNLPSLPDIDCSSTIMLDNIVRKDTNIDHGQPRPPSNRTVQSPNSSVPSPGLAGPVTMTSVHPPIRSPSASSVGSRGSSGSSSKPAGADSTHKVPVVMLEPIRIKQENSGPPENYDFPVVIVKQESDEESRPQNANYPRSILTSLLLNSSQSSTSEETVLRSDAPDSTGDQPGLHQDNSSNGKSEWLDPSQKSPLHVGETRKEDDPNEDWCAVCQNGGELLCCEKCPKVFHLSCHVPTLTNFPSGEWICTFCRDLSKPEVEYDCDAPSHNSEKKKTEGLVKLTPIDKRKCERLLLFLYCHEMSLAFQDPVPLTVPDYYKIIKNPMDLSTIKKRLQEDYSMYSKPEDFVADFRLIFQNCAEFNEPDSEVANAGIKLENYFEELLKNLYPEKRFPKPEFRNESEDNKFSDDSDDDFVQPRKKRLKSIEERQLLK
compound,measurement,setting,value
COc1ccc(CCc2nc3cc(-c4c(C)noc4C)ccc3n2C[C@H](C)N2CCOCC2)cc1Cl,ΔTm,[1],1.65 °C and 2.75 °C
same,ΔTm,[2],0.88 °C
